Laboratory results published in PubChem BioAssay AID651818 (Broad Institute, 2012).
Results with a measured potency or affinity are listed apart. Inconclusive results are not listed. Active and inactive are the calls of the source. No stated cut-off is given here; in the data, inconclusive means activity change below about -55%; inactive means above that.

Assay: intracellular Trypanosoma cruzi inhibitors in host cells – cell-based, plate reader, cherry-pick samples, set 3, dose response (AID 651818)
Settings: series mostly up to 10 µM; activity change, negative = inhibition: at the top concentration

Row | SMILES | activity change, negative = inhibition
1 | C[C@H](CO)N1C[C@H](C)[C@@H](CN(C)S(=O)(=O)c2ccc(F)cc2)Oc2c(NC(=O)c3cnccn3)cccc2C1=O | -3.76% (inactive)
2 | C[C@@H]1CN([C@@H](C)CO)C(=O)c2cccc(NC(=O)Nc3ccccc3)c2O[C@@H]1CN(C)S(=O)(=O)c1cn(C)cn1 | -19.1% (inactive)
3 | C[C@H](CO)N1C[C@H](C)[C@@H](CN(C)S(=O)(=O)c2ccc(F)cc2)Oc2c(NC(=O)C3CCOCC3)cccc2C1=O | 13.3% (inactive)
4 | C[C@H](CO)N1C[C@H](C)[C@@H](CN(C)C(=O)Nc2ccc3c(c2)OCO3)Oc2c(NC(=O)C3CCOCC3)cccc2C1=O | -14.1% (inactive)
5 | C[C@@H]1CN([C@@H](C)CO)C(=O)c2cccc(NC(=O)c3cnccn3)c2O[C@@H]1CN(C)S(=O)(=O)c1cccs1 | -13% (inactive)
6 | COc1ccc(NC(=O)N(C)C[C@H]2Oc3c(NC(=O)C4CCCCC4)cccc3C(=O)N([C@H](C)CO)C[C@@H]2C)cc1 | 31.2% (inactive)
7 | C[C@@H]1CN([C@@H](C)CO)C(=O)c2cccc(NS(C)(=O)=O)c2O[C@H]1CN(C)C(=O)NC1CCCCC1 | -0.449% (inactive)
8 | C[C@H]1CN([C@@H](C)CO)C(=O)c2cccc(NS(=O)(=O)c3cccs3)c2O[C@@H]1CN(C)C(=O)NC1CCCCC1 | 29.2% (inactive)
9 | C[C@@H]1CN([C@@H](C)CO)C(=O)c2cccc(NS(=O)(=O)c3ccccc3)c2O[C@@H]1CN(C)CC1CC1 | -7.83% (inactive)
10 | C[C@H](CO)N1C[C@H](C)[C@H](CN(C)S(C)(=O)=O)Oc2c(NS(=O)(=O)c3ccc(F)cc3)cccc2C1=O | 25.3% (inactive)
11 | C[C@H](CO)N1C[C@H](C)[C@@H](CN(C)Cc2ccc3c(c2)OCO3)Oc2c(NS(=O)(=O)c3ccc(Cl)cc3)cccc2C1=O | 0.07% (inactive)
